Results taken from PubChem BioAssay (NCI).
About 83,000 compounds went through this panel and 20% of them were active in at least one assay; those are over-represented in the sample as a whole.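 Single-dose data. Exposure time 48 hours. Values below 10 considered active.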 Unmarked numbers belong to inactive results. Activity calls are given as the source filed them.

Experiments:
Experiment in all cases: NCI-60 one-dose screen, 48 h (100 = growth as untreated, 0 = no growth, -100 = all killed)
Conditions in all cases: 10 µM
[1] = system: SK-MEL-2 melanoma
[2] = system: SN12C renal
[3] = system: UO-31 renal
[4] = system: TK-10 renal
[5] = system: CAKI-1 renal
[6] = system: A498 renal
[7] = system: CCRF-CEM leukemia
[8] = system: MOLT-4 leukemia
[9] = system: SR leukemia
[10] = system: RPMI-8226 leukemia
[11] = system: OVCAR-8 ovarian
[12] = system: OVCAR-5 ovarian
[13] = system: OVCAR-4 ovarian
[14] = system: SK-OV-3 ovarian
[15] = system: IGROV1 ovarian
[16] = system: HS 578T breast
[17] = system: NCI/ADR-RES ovarian
[18] = system: OVCAR-3 ovarian
[19] = system: ACHN renal

Compound | growth [1] | growth [2] | growth [3] | growth [4] | growth [5] | growth [6] | growth [7] | growth [8] | growth [9] | growth [10] | growth [11] | growth [12] | growth [13] | growth [14] | growth [15] | growth [16] | growth [17] | growth [18] | growth [19]
N/C(=N\O)c1cn(C2OC(CO)C(O)C2O)c2ncnc(N)c12 (stereo unspecified) | -41.5% (active) | 3.58% (active) | 10% (active) | -0.402% (active) | 3.33% (active) | -56.3% (active) | -10.4% (active) | -27.7% (active) | -4.39% (active) | -43.6% (active) | -14.4% (active) | 24.3% | -21.6% (active) | -30.2% (active) | -13.7% (active) | -5.15% (active) | 4.77% (active) | – | –
NC(N)=NS(=O)(=O)c1ccc(Nc2ccc3nnc(-c4ccncc4)n3n2)cc1 | 131% | 94.6% | – | 112% | 106% | 95.5% | 109% | 101% | 96.9% | 104% | – | 100% | 103% | 104% | 113% | 99.6% | 105% | 110% | –
CCNC1(NC#N)CCCCC1 | 157% | 100% | – | 141% | 96.3% | 98.3% | 102% | 108% | 103% | 101% | 84.4% | 116% | 113% | 104% | 115% | 103% | 101% | – | –
O=C(Nc1cccc(Cl)c1)Nc1cc2ncncc2cc1OCc1cccc(F)c1 | -24.3% (active) | 21.7% | – | -3.16% (active) | 14.6% | -9.36% (active) | 2.81% (active) | 4.84% (active) | -1.31% (active) | -0.539% (active) | 3.52% (active) | 29.6% | 22.4% | 28.1% | 19% | 45.9% | 13.6% | 12.6% | –
Cc1ccccc1[P+](Cc1ccccc1)(c1ccccc1)c1ccccc1 | -23.1% (active) | 29.9% | – | 21.4% | 86.8% | 37% | 19.3% | 19.3% | 2.45% (active) | -27% (active) | 10% | 52% | 8.97% (active) | 43.7% | 14.3% | – | 104% | 26.4% | 75.6%
Cc1ccc(C(=O)O)c(N)c1C | 89.3% | 106% | – | 122% | 92.6% | 108% | 93.4% | 93.6% | – | 98.7% | 100% | 106% | 99.3% | 93.5% | 91% | 106% | 106% | 104% | 103%
CN(C)c1ccc2cc(-c3cc4c(oc3=O)-c3ccccc3OC4O)c(=O)oc2c1 (stereo unspecified) | -38.2% (active) | 57.9% | – | -36.4% (active) | -4.81% (active) | 13.2% | -20.5% (active) | -64.7% (active) | -12.7% (active) | -9.42% (active) | 13.6% | -9.51% (active) | 26% | 28.8% | -28.7% (active) | -7.78% (active) | 0.415% (active) | -30% (active) | 4.78% (active)
CCOC(=O)c1sc(NC(=O)c2cc(OC)c(OC)c(OC)c2)nc1C | 30.8% | 92.6% | 75.7% | – | 116% | 88.8% | 88.3% | 87.6% | 79% | 83% | 99.3% | 108% | 113% | 152% | -10.1% (active) | 80.8% | 103% | – | 105%
CC(=O)Oc1c(C)c(C)c2c(c1C)CCC(C)(CC(=O)OCCCCCCCCCCC[P+](c1ccccc1)(c1ccccc1)c1ccccc1)O2 (stereo unspecified) | -88.7% (active) | – | -5.35% (active) | -97% (active) | -76.3% (active) | -20.5% (active) | 3.68% (active) | -23.6% (active) | -34.7% (active) | -49.8% (active) | -44.1% (active) | -37.4% (active) | -83.2% (active) | -18.4% (active) | -46.2% (active) | -35.2% (active) | -42.5% (active) | -90.5% (active) | -95.4% (active)
Nc1c(C(=O)NC2CCCCC2)sc2nc3c(cc12)C(=O)CCC3 | 97.2% | 93.3% | 94.6% | 140% | 90.3% | 88.6% | 98.8% | 90.2% | 78.7% | 100% | 101% | 114% | 105% | – | 116% | 102% | 102% | 112% | –
CC(=O)OC1Oc2ccccc2-c2oc(=O)c(-c3cc(=O)oc4cc(O)ccc34)cc21 (stereo unspecified) | 87.3% | 95.6% | – | 82.5% | 93.7% | 54.8% | 32.1% | 42.8% | 3.66% (active) | 46.7% | 89.1% | 75.8% | 77.2% | 83.3% | 49.4% | 59.5% | 75.5% | 63.8% | 85.8%
CCN(Cc1ccccc1)C1CCN(Cc2cc(Br)ccc2O)CC1 | 69.7% | 44.8% | – | 52.1% | 44.7% | 66.2% | 43.5% | 61.2% | 7.57% (active) | 21.9% | 59.9% | 68.1% | 36.9% | 76.9% | 44.6% | 56.6% | 36.1% | 51.8% | 45.1%
CCCCCCCCCCCCCCCCn1cc[n+](C)c1 | -64.5% (active) | -94.6% (active) | – | -80.4% (active) | -83.5% (active) | -65.3% (active) | 33.6% | 17.2% | 15.2% | 15.8% | -53.7% (active) | -67.5% (active) | -54.8% (active) | -33.8% (active) | -67.1% (active) | -48.4% (active) | 37.1% | -24.8% (active) | –
COc1cccc2c1O/C(=C\c1ccc([N+](=O)[O-])s1)C2=O | 43.3% | 70.1% | -0.107% (active) | 73.6% | 90.9% | 109% | 43.6% | 75.5% | 8.26% (active) | 25.7% | – | 101% | 74.2% | 96.6% | 25.9% | 40.8% | 87.5% | -16.7% (active) | –
COc1ccc(C2CC(c3ccc(-c4ccccc4)cc3)=NN2c2ccc(S(N)(=O)=O)cc2)cc1 (stereo unspecified) | 90.3% | – | 50% | 65.4% | 45.2% | 98% | 51.7% | 54.8% | 80% | 57.2% | 70.2% | 90% | 70% | 79.5% | 46.3% | 85.5% | 60.7% | 89.9% | 74.7%
COc1cc(-c2cc(/C=C/C(C)=O)[nH]n2)cc(OC)c1OC | 87.2% | 67.5% | – | 73.8% | 55.2% | 90.7% | 20% | 71.2% | 4.57% (active) | 22.8% | 73.5% | 94.5% | 70.8% | 109% | 73.8% | 91.8% | 80.7% | 85.2% | 78.7%
C[N+]1=C(/C=C/c2ccc(I)cc2)C(C)(C)c2ccccc21 | 95.6% | – | 83.5% | 89.2% | 94.4% | 104% | 2.26% (active) | 8.77% (active) | -8.97% (active) | 71.8% | 67.5% | 90.1% | 109% | 107% | 92.3% | 101% | 101% | 34.4% | 94.7%
O=C(c1ccc(Cl)cc1)c1no[n+]([O-])c1C(=O)c1ccc(Cl)cc1 | 92% | 86.4% | -94.9% (active) | 84.1% | -68.6% (active) | 106% | -51.6% (active) | 68.2% | -18.5% (active) | 35.5% | – | 105% | 92.5% | 105% | -35.8% (active) | 109% | 82.7% | 43.2% | –
